Source: the supplement of paper PMC10849652
About 8,800 targets were measured; listed, in parts, are those with a hit and a random draw of the rest. About 0.5% of all pairs of compound and target were hits.

Tests used:
Assay in all cases: log2 fold change, soluble protein after heating vs DMSO (PISA); higher = thermal stabilisation; K562 lysate, 10 uM; active = over 0.2 and 3.5 SD of the protein, either way, in both replicates (recomputed)
erlotinib = compound: C#Cc1cccc(Nc2ncnc3cc(OCCOC)c(OCCOC)cc23)c1 [erlotinib]
How it was run: (§1)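 Log-two fold change in thermal stability relative to solvent controls is reported from duplicates. For each sample, crude K562 extract from dounce-homogenised pellets in PBS pH 7.4 with 1 mM MgCl2, at 1 mg/mL protein, was treated with 10 μM compound for 30 min. Aliquots heated for 3 min across 48°C-58°C were pooled, brought to 0.5% NP-40 at 4°C and cleared at 21,000xg for 90 min. The supernatant was quantified by TMTpro 16plex LC-MS/MS with channel sums equalised.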

[1] = compound: C/C(=N\NC(=O)C1=CC(=CC=C1)S(=O)(=O)N2CCOCC2)/C3=C(C=CC(=C3)Cl)O
How it was run: as §1

[2] = compound: C1=CC(=CC=C1C2=NC3=C(N2)C=C(C=C3)C(=O)N)OC4=CC=C(C=C4)Cl
How it was run: as §1

[3] = compound: C1=CC2=C(C=CC(=C2)/C=C\3/C(=O)NC(=NCC4=CC=CS4)S3)N=C1
How it was run: as §1

[4] = compound: C1=CC2=NC=CN=C2C=C1/C=C/3\C(=O)NC(=O)S3
How it was run: as §1

[5] = compound: C1=CC=C(C=C1)C2=NC(=C(N2)C3=CC=NC=C3)C4=CC(=C(C=C4)Cl)O
How it was run: as §1

[6] = compound: C1=CC=C2C(=C1)C3=NNC4=CC=CC(=C43)C2=O
How it was run: as §1

[7] = compound: C1CCN(C1)C(=O)NC2=CC=CC(=C2)NC3=NC=C(C(=N3)NCCC4=CN=CN4)Br
How it was run: as §1

[8] = compound: C1CN(CCC1(CC2=CC=C(C=C2)Cl)N)C3=NC=NC4=C3C=CN4
How it was run: as §1

IRAK-1-4 Inhibitor I = compound: C1COCCN1CCN2C3=CC=CC=C3N=C2NC(=O)C4=CC(=CC=C4)[N+](=O)[O-] [IRAK-1-4 Inhibitor I]
How it was run: as §1

ibrutinib = compound: C=CC(=O)N1CCC[C@@H](n2nc(-c3ccc(Oc4ccccc4)cc3)c3c(N)ncnc32)C1 [ibrutinib]
How it was run: as §1

[9] = compound: CC(=O)c1cnc2ccc(-c3cc(Cl)c(O)c(Cl)c3)nc2c1N[C@H]1CC[C@H](CN(C)C)CC1
How it was run: as §1

ralimetinib = compound: CC(C)(C)Cn1c(N)nc2ccc(-c3[nH]c(C(C)(C)C)nc3-c3ccc(F)cc3)nc21 [ralimetinib]
How it was run: as §1

[10] = compound: CC(C)(O)CC(=O)NCCn1ccc2ncnc(Nc3ccc(Oc4cccc(C(F)(F)F)c4)c(Cl)c3)c21
How it was run: as §1

[11] = compound: CC(C)C1=C2N=C(C=C(N2N=C1)NCC3=CC=CC=C3)NCCCCCCN
How it was run: as §1

[12] = compound: CC1=C(C(CC(=O)N1)C2=CC=C(C=C2)C(F)(F)F)C(=O)NC3=C(C=C4C(=C3)C=NN4)F
How it was run: as §1

[13] = compound: CC1=C(C2=C(C=C1)C(=O)C3=CC=CC=C3N2CCCN)C
How it was run: as §1

[14] = compound: CC1=C(C=C(C=C1)NC(=O)C2=CC(=CC=C2)C(C)(C)C#N)NC3=CC4=C(C=C3)N=CN(C4=O)C
How it was run: as §1

[15] = compound: CC1=C(C=C(C=C1)NC(=O)C2=CC(=CC=C2)N(C)C)NC(=O)C3=CC=C(C=C3)O
How it was run: as §1

[16] = compound: CC1=CC=C(C=C1)SC2=C3C=C(SC3=CN=C2)C(=O)N
How it was run: as §1

Measured: log2 fold change

ZMYM2 (UniProt Q9UBW7)
Chain of UniProt Q9UBW7 (Q9UBW7 whole entry, looked up): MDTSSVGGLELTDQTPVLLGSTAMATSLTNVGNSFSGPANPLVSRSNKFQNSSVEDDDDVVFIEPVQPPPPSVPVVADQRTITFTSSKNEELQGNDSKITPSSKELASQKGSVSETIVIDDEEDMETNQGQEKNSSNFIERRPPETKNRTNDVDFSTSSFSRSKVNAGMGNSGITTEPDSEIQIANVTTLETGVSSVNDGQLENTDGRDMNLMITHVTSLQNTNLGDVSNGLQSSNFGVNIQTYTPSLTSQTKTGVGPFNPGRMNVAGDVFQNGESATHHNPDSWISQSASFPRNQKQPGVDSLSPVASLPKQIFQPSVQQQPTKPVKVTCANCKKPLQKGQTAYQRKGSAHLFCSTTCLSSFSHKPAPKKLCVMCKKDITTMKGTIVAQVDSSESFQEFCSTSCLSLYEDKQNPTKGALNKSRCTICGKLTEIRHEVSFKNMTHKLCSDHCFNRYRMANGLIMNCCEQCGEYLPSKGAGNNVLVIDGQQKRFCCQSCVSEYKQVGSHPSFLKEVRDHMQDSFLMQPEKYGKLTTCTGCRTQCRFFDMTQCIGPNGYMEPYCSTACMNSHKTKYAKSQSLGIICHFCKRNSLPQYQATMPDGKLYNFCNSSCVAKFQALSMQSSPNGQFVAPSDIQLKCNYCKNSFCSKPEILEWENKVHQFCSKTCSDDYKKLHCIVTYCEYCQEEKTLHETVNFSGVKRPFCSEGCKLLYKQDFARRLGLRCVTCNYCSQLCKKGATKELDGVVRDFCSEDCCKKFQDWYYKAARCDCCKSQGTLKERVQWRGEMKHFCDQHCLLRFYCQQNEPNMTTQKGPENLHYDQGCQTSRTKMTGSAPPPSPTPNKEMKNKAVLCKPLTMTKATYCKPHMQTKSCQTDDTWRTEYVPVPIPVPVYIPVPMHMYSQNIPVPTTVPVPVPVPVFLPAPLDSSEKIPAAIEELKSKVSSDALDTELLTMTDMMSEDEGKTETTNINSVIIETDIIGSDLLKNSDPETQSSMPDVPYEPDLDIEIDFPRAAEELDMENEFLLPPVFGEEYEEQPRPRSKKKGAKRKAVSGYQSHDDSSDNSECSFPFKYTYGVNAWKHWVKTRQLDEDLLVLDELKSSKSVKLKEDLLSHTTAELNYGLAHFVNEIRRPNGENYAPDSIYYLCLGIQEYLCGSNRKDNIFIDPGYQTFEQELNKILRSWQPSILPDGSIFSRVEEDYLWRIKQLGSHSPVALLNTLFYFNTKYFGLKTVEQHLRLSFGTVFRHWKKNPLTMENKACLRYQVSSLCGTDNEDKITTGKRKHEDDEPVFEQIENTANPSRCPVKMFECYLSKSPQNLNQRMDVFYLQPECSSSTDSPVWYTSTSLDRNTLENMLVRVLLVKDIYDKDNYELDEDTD
inactive: erlotinib 0.036 | [1] -0.049 | [2] 0.038 | [3] 0.073 | [4] -0.022 | [5] 0.053 | [6] -0.05 | [7] -0.209 | [8] 0.116 | IRAK-1-4 Inhibitor I 0.07 | ibrutinib -0.029 | [9] -0.059 | ralimetinib -0.037 | [10] -0.106 | [11] -0.039 | [12] -0.008 | [13] -0.018 | [14] 0.004 | [15] 0.04 | [16] -0.068

WRB (UniProt O00258)
inactive: erlotinib -0.043 | [1] 0.208 | [2] 0.027 | [3] 0.002 | [4] -0.009 | [5] -0.002 | [6] 0.049 | [7] 0.051 | [8] -0.064 | IRAK-1-4 Inhibitor I 0.101 | ibrutinib 0.045 | [9] -0.043 | ralimetinib -0.095 | [10] -0.255 | [11] -0.024 | [12] -0.025 | [13] -0.141 | [14] 0.063 | [15] -0.004 | [16] -0.024

VPS41 (UniProt P49754)
inactive: erlotinib 0.032 | [1] 0.073 | [2] -0.029 | [3] 0.062 | [4] -0.003 | [5] 0.036 | [6] -0.033 | [7] -0.025 | [8] 0.049 | IRAK-1-4 Inhibitor I -0.008 | ibrutinib -0.019 | [9] 0.007 | ralimetinib 0.015 | [10] 0.016 | [11] 0.003 | [12] 0.024 | [13] 0.014 | [14] 0.005 | [15] 0.047 | [16] 0.013

WIPI2 (UniProt Q9Y4P8)
inactive: erlotinib -0.006 | [1] -0.042 | [2] -0.009 | [3] 0.064 | [4] -0.037 | [5] -0.003 | [6] 0.035 | [7] -0.054 | [8] -0.047 | IRAK-1-4 Inhibitor I 0.021 | ibrutinib 0.047 | [9] 0.019 | ralimetinib 0.026 | [10] 0.018 | [11] 0.022 | [12] 0.042 | [13] -0.018 | [14] 0.006 | [15] -0.013 | [16] -0.003

YEATS4 (UniProt O95619)
inactive: erlotinib -0.017 | [1] -0.018 | [2] -0.018 | [3] 0.045 | [4] -0.079 | [5] -0.013 | [6] -0.027 | [7] 0.007 | [8] 0.034 | IRAK-1-4 Inhibitor I 0.002 | ibrutinib 0.02 | [9] 0.016 | ralimetinib 0.003 | [10] 0.009 | [11] 0.001 | [12] 0.01 | [13] -0.004 | [14] 0.041 | [15] -0.035 | [16] -0.039

WDR20 isoform 7 (UniProt Q8TBZ3)
inactive: erlotinib -0.001 | [1] -0.105 | [2] 0.043 | [3] 0.04 | [4] -0.117 | [5] 0.094 | [6] -0.016 | [7] -0.05 | [8] 0.092 | IRAK-1-4 Inhibitor I 0.026 | ibrutinib 0.003 | [9] -0.001 | ralimetinib 0.088 | [10] -0.023 | [11] -0.019 | [12] 0.087 | [13] 0.044 | [14] 0.058 | [15] -0.003 | [16] 0.014

VTN (UniProt P04004)
inactive: erlotinib -0.065 | [1] -0.006 | [2] 0.003 | [3] -0.033 | [4] 0.107 | [5] -0.096 | [6] -0.129 | [7] -0.065 | [8] -0.042 | IRAK-1-4 Inhibitor I 0.043 | ibrutinib -0.019 | [9] -0.007 | ralimetinib 0.01 | [10] -0.044 | [11] 0.028 | [12] 0.088 | [13] 0.017 | [14] -0.011 | [15] 0.155 | [16] -0.04

USP10 isoform 2 (UniProt Q14694)
inactive: erlotinib 0.022 | [1] -0.032 | [2] 0.01 | [3] 0.007 | [4] -0.017 | [5] 0.023 | [6] -0.028 | [7] -0.033 | [8] -0.034 | IRAK-1-4 Inhibitor I -0.005 | ibrutinib -0.038 | [9] 0.001 | ralimetinib -0.019 | [10] -0.014 | [11] -0.006 | [12] -0.025 | [13] 0.018 | [14] 0.003 | [15] 0.018 | [16] 0.008

UTP18 (UniProt Q9Y5J1)
inactive: erlotinib 0.055 | [1] 0.072 | [2] 0.051 | [3] -0.056 | [4] 0.129 | [5] 0.038 | [6] -0.068 | [7] -0.122 | [8] 0.107 | IRAK-1-4 Inhibitor I -0.031 | ibrutinib 0.125 | [9] -0.031 | ralimetinib 0.002 | [10] -0.017 | [11] 0.033 | [12] 0.057 | [13] -0.085 | [14] -0.017 | [15] 0.028 | [16] 0.023

WRN (UniProt Q14191)
Chain of UniProt Q14191 (Q14191 whole entry, looked up): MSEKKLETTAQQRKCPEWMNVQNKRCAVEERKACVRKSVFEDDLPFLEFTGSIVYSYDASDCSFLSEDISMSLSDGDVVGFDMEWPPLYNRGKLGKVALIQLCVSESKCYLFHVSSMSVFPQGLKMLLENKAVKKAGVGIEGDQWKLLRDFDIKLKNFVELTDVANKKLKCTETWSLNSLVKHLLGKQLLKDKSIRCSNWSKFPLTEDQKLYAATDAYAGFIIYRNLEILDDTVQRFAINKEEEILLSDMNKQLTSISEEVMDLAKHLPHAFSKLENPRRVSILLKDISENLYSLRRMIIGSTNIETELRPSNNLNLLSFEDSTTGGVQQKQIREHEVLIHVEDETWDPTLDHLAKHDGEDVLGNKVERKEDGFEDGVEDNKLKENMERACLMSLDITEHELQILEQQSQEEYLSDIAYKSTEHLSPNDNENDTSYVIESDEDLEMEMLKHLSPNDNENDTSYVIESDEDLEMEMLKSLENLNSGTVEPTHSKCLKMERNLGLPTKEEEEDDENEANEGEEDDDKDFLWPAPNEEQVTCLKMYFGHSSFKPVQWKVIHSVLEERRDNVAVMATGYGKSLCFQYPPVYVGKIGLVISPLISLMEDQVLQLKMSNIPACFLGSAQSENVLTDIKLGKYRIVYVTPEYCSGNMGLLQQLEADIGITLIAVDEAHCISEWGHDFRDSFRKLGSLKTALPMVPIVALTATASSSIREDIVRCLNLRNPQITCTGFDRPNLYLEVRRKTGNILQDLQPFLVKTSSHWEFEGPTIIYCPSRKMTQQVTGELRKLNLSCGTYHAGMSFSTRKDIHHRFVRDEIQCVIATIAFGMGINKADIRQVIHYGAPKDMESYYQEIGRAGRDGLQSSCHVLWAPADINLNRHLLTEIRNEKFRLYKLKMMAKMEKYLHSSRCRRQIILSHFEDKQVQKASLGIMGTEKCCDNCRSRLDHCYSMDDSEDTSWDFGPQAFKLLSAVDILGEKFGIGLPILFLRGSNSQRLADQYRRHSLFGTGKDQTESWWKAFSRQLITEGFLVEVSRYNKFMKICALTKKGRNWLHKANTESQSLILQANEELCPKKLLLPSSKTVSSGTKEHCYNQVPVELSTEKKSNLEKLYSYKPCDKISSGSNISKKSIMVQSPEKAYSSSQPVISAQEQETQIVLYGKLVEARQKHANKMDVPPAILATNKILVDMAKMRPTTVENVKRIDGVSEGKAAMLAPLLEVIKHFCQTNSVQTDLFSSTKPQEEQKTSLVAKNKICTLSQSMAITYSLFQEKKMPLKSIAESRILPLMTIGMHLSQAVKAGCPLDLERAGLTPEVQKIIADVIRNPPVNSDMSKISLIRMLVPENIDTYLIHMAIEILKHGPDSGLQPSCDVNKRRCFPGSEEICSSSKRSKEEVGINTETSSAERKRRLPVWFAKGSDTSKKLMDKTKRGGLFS
inactive: erlotinib -0.003 | [1] -0.048 | [2] 0.005 | [3] 0.006 | [4] 0.057 | [5] 0.011 | [6] -0.077 | [7] 0.02 | [8] -0.012 | IRAK-1-4 Inhibitor I -0.013 | ibrutinib 0.02 | [9] -0.008 | ralimetinib 0.021 | [10] -0.055 | [11] -0.016 | [12] 0.023 | [13] 0.019 | [14] -0.016 | [15] 0.016 | [16] -0.048

VASP (UniProt P50552)
inactive: erlotinib 0.001 | [1] -0.028 | [2] 0.017 | [3] -0.006 | [4] -0.035 | [5] -0.003 | [6] -0.02 | [7] -0.006 | [8] 0.035 | IRAK-1-4 Inhibitor I 0.014 | ibrutinib -0.002 | [9] 0.002 | ralimetinib -0.003 | [10] -0.018 | [11] -0.009 | [12] -0.007 | [13] 0.038 | [14] 0.014 | [15] -0.014 | [16] 0.01

WDHD1 (UniProt O75717)
Chain of UniProt O75717 (O75717 whole entry, looked up): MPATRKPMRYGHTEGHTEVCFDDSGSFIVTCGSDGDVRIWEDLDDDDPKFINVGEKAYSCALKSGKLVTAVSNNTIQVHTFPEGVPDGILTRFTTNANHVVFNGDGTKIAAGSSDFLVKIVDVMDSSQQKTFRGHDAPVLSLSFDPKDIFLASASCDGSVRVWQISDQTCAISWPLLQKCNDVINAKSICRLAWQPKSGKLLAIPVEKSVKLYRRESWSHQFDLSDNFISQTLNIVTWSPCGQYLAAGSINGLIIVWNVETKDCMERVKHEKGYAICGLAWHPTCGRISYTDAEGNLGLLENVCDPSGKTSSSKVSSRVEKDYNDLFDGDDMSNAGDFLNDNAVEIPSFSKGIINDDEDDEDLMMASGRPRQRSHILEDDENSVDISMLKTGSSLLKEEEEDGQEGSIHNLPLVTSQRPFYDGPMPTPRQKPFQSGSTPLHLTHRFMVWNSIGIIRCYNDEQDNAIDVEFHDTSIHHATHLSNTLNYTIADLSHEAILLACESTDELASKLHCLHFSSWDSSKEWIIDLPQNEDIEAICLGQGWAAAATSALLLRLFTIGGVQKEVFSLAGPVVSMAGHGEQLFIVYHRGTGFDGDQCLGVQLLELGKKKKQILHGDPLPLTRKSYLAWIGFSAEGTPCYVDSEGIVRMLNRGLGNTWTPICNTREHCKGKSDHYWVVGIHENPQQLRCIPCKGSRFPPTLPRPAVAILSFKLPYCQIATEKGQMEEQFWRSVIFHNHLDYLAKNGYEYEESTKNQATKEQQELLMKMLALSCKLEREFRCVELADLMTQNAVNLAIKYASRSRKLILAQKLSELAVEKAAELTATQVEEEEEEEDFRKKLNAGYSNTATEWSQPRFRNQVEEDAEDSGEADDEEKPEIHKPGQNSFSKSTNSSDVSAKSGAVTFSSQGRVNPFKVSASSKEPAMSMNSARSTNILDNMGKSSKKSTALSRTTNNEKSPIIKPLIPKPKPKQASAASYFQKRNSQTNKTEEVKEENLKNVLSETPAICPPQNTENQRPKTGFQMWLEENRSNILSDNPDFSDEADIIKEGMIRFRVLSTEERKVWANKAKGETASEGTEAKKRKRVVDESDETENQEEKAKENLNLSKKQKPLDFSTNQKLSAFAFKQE
inactive: erlotinib 0.013 | [1] 0.025 | [2] -0.004 | [3] 0.019 | [4] 0.002 | [5] 0.006 | [6] -0.005 | [7] 0 | [8] 0.025 | IRAK-1-4 Inhibitor I -0.017 | ibrutinib 0.024 | [9] -0.002 | ralimetinib 0.005 | [10] -0.01 | [11] -0.027 | [12] 0.007 | [13] -0.002 | [14] -0.002 | [15] 0.016 | [16] -0.005

USP48 isoform 8 (UniProt Q86UV5)
Chain of UniProt Q86UV5 (Q86UV5 whole entry, looked up): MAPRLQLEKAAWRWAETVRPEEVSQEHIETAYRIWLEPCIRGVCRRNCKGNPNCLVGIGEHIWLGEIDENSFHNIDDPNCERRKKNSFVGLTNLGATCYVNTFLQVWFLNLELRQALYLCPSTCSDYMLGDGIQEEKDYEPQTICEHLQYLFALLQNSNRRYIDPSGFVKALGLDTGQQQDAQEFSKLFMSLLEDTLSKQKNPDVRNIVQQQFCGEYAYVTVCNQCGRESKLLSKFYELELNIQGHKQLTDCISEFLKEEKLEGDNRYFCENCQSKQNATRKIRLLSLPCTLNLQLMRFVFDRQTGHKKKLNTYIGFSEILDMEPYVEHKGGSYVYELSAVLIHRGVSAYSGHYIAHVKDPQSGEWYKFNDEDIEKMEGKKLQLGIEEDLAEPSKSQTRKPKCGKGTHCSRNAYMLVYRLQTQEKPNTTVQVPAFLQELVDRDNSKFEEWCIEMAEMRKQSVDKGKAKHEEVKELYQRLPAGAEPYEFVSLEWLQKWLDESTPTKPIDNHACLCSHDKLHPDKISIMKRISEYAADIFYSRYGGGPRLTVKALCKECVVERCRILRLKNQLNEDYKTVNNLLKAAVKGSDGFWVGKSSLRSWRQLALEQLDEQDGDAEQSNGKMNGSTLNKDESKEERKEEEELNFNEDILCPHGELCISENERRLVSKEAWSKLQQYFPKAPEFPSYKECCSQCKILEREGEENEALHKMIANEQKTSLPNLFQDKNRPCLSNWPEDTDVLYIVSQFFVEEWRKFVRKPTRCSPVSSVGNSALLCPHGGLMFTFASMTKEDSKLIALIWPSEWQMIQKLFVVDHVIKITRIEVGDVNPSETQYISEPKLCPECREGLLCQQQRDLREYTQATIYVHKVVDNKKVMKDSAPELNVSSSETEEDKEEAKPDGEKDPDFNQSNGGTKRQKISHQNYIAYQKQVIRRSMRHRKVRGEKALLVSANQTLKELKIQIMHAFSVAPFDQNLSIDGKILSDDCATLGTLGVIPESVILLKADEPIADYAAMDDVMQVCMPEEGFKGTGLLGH
inactive: erlotinib 0.001 | [1] -0.059 | [2] -0.011 | [3] -0.008 | [4] 0.005 | [5] 0.02 | [6] -0.02 | [7] 0 | [8] 0.018 | IRAK-1-4 Inhibitor I -0.014 | ibrutinib -0.02 | [9] -0.014 | ralimetinib 0.004 | [10] 0 | [11] -0.005 | [12] 0.007 | [13] -0.005 | [14] 0.001 | [15] 0 | [16] -0.01

VPS28 (UniProt Q9UK41)
inactive: erlotinib 0.707 | [1] -0.039 | [2] 0.004 | [3] -0.005 | [4] 0.041 | [5] 0.028 | [6] -0.036 | [7] -0.006 | [8] -0.018 | IRAK-1-4 Inhibitor I -0.036 | ibrutinib 0.109 | [9] -0.02 | ralimetinib 0.009 | [10] 0.046 | [11] -0.004 | [12] -0.005 | [13] 0.019 | [14] -0.092 | [15] 0.028 | [16] 0.019

XPO5 (UniProt Q9HAV4)
inactive: erlotinib 0.026 | [1] 0.024 | [2] -0.02 | [3] 0.005 | [4] 0 | [5] -0.003 | [6] -0.044 | [7] 0.008 | [8] 0.035 | IRAK-1-4 Inhibitor I -0.015 | ibrutinib -0.041 | [9] 0.003 | ralimetinib 0 | [10] -0.043 | [11] -0.039 | [12] -0.014 | [13] -0.01 | [14] -0.004 | [15] 0.043 | [16] -0.01

WRNIP1 (UniProt Q96S55)
inactive: erlotinib 0.019 | [1] -0.128 | [2] -0.014 | [3] -0.024 | [4] -0.005 | [5] 0.003 | [6] -0.064 | [7] 0.028 | [8] 0.023 | IRAK-1-4 Inhibitor I -0.05 | ibrutinib 0.025 | [9] 0.026 | ralimetinib 0.051 | [10] 0.026 | [11] 0.001 | [12] 0.045 | [13] 0.013 | [14] -0.023 | [15] -0.003 | [16] -0.023
